In PubChem BioAssay (NCI) one finds growth data, which are given here for 13 molecules.

Compounds without any hit were thinned out: in the full panel of roughly 83,000, 20% have a hit.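 Plates (96-well) were seeded with cells, treated with compound at one concentration, and incubated for 48 hours before percent growth was determined.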 Activity calls are given as the source filed them. Rule for the calls: active = growth percent below 10; inactive = the rest.

Assay in all cases: NCI-60 one-dose screen, 48 h (100 = growth as untreated, 0 = no growth, -100 = all killed)
In test [1] the test system is SR leukemia. Particulars: 10 µM unless noted.
Test [2] relates to RPMI-8226 leukemia. Particulars: 10 µM.
For test [3], the system named is OVCAR-8 ovarian. The settings on record: 10 µM unless noted.
The subject of test [4] is OVCAR-5 ovarian. The settings on record: 10 µM unless noted.
The subject of test [5] is OVCAR-4 ovarian. The settings on record: 10 µM unless noted.
In test [6] the test system is SK-OV-3 ovarian. Particulars: 10 µM.
The test system of test [7] is IGROV1 ovarian. The settings on record: 10 µM unless noted.
In test [8] the test system is OVCAR-3 ovarian. Particulars: 10 µM unless noted.
Test [9] deals with HS 578T breast. The settings on record: 10 µM unless noted.
The test system of test [10] is NCI/ADR-RES ovarian. The settings on record: 10 µM unless noted.
In test [11] the test system is T-47D breast. The settings on record: 10 µM.
Test [12] relates to MDA-MB-435 melanoma. The settings on record: 10 µM unless noted.
Test [13] relates to SW-620 colon. The settings on record: 10 µM unless noted.
Test [14] deals with MCF7 breast. Particulars: 10 µM unless noted.
Test [15] has as its system HCT-116 colon. Particulars: 10 µM unless noted.
Test [16] has as its system HCC-2998 colon. Particulars: 10 µM unless noted.
In test [17] the test system is KM12 colon. The settings on record: 10 µM unless noted.
Test [18] deals with BT-549 breast. Particulars: 10 µM unless noted.

As to `COc1cc(/C=C/C(=O)CC(=O)/C=C/c2cc(Br)c(OC)c(OC)c2)cc(Br)c1OC`, the growth is 49.6% (inactive) in test [1]; 116% (inactive) in [2]; 102% (inactive) in test [3]; 99.1% (inactive) in test [4]; 103% (inactive) in test [5]; 96.6% (inactive) in [6]. Further, the growth is 109% (inactive) in test [7]; 102% (inactive) in test [8]; 113% (inactive) in test [9]; 99.3% (inactive) in test [10]; 83.7% (inactive) in test [11]; 101% (inactive) in test [12]. Further, the growth was 114% (inactive) in [13]; 97.4% (inactive) in [14]; 98.3% (inactive) in test [15]; 109% (inactive) in test [16]; 103% (inactive) in [17].

In the case of `O=C1CC(c2ccsc2)c2snc(-c3ccc(Cl)cc3)c2N1` (centres undefined), the growth is 20.9% (inactive) in test [1]; 12.5% (inactive) in test [2]; 40.8% (inactive) in [3]; 47.7% (inactive) in test [4]; 37.5% (inactive) in test [5]; -3.45% (active) in [6]. Moreover, the growth in test [7] is 40.7% (inactive); in [8], -14% (active); in test [9] it was 46% (inactive); in [10], 16.8% (inactive); in test [11], 30.6% (inactive); in test [18], 32.8% (inactive). Besides, the growth in test [12] is -20.9% (active); in [13], 33.4% (inactive); in test [14] it was 7.59% (active); in test [16] it was 58.5% (inactive); in [17], 27.6% (inactive).

Consider `COc1ccc(-c2cc(=O)oc3c4c(ccc23)OCN(Cc2ccc(F)cc2)C4)cc1`, for which the growth in test [1] was 54.7% (inactive); in test [2] it was 30.1% (inactive); in test [3] it was 56.7% (inactive); in test [4] it was 80.2% (inactive); in test [5], 35.2% (inactive); in [6] it was 74.3% (inactive). The growth in test [7] was 64.5% (inactive); in test [8] it was 52.4% (inactive); in test [9], 83.1% (inactive); in [10], 45.9% (inactive); in test [11] it was 62.8% (inactive); in test [18] it was 66% (inactive). For the same molecule, the growth is 59.6% (inactive) in [12]; 66.2% (inactive) in test [13]; 48.8% (inactive) in test [14]; 39.6% (inactive) in test [15]; 79.4% (inactive) in test [17].

Turning to `O=C1OCC2=C1C(c1ccc3c(c1)OCO3)CC(=O)N2c1cccc(Cl)c1` (centres undefined), the growth in test [1] was 98.6% (inactive); in test [2], 90.1% (inactive); in test [3], 102% (inactive); in test [4], 106% (inactive); in test [5] it was 93.5% (inactive); in test [6], 97.5% (inactive). In addition, the growth in test [7] is 104% (inactive); in test [8] it was 109% (inactive); in test [9] it was 94.5% (inactive); in test [10], 98.9% (inactive); in [11], 103% (inactive); in test [18], 126% (inactive). Moreover, the growth in test [12] was 100% (inactive); in [13], 105% (inactive); in test [14], 86.7% (inactive); in test [15], 114% (inactive); in test [17], 101% (inactive).

In the case of `CN1CCN(C(=O)OCCOCCOC(=O)N2CCN(C)CC2)CC1`, the growth in [1] was 95% (inactive); in test [2], 81% (inactive); in test [3], 102% (inactive); in test [4], 104% (inactive); in test [5] it was 106% (inactive); in [6] it was 117% (inactive). In addition, the growth is 132% (inactive) in test [7]; 117% (inactive) in test [8]; 111% (inactive) in test [9]; 96.3% (inactive) in test [10]; 109% (inactive) in test [11]; 98.7% (inactive) in [18]. The growth in test [12] was 98.9% (inactive); in test [13], 117% (inactive); in test [15], 94.8% (inactive); in test [16], 98.4% (inactive); in test [17], 104% (inactive).

For `CC(=O)Nc1ccc(Sc2ccc([N+](=O)[O-])o2)cc1`, the growth is 26.1% (inactive) in [1]; 9.87% (active) in test [2]; -1.51% (active) in [3]; 94.8% (inactive) in test [4]; 23.5% (inactive) in test [5]; 120% (inactive) in test [6]. The growth is 42.2% (inactive) in test [7]; -8.53% (active) in test [8]; 46.8% (inactive) in [9]; 15.9% (inactive) in [10]; -34.3% (active) in test [11]; 32.6% (inactive) in test [18]. For the same molecule, the growth in test [12] is 9.62% (active); in test [13] it was -76.5% (active); in test [14], 26.9% (inactive); in [15], -82% (active); in test [17], 56.8% (inactive).

Consider `CN1CCC(OC2c3ccccc3CCc3ccccc32)CC1`, for which the growth in test [1] was 96.5% (inactive); in [2], 88% (inactive); in test [3], 97.6% (inactive); in test [4], 95.3% (inactive); in [5], 94.4% (inactive); in test [6] it was 96% (inactive). For the same molecule, the growth in test [7] was 109% (inactive); in test [8], 106% (inactive); in test [9], 87.4% (inactive); in test [10], 96.5% (inactive); in test [11] it was 94.9% (inactive); in test [18], 90.7% (inactive). Moreover, the growth is 95.5% (inactive) in [12], 95.1% (inactive) in test [13], 98.4% (inactive) in test [15] and 102% (inactive) in [17].

Consider `COc1cccc(C2CC(=O)Nc3cc4c(cc32)OCO4)c1OC` (centres undefined), for which the growth in test [1] is 86.2% (inactive); in test [2] it was 79.2% (inactive); in test [3], 98.6% (inactive); in test [4] it was 98.8% (inactive); in test [5], 95% (inactive); in [6] it was 102% (inactive). Also, the growth is 93.4% (inactive) in test [7]; 99.7% (inactive) in [8]; 93.1% (inactive) in test [9]; 92.2% (inactive) in test [10]; 87.5% (inactive) in [11]; 101% (inactive) in test [18]. The growth in test [12] was 97% (inactive); in [13] it was 105% (inactive); in test [14], 94.8% (inactive); in test [15], 93.6% (inactive); in test [17], 91.6% (inactive).

As for `CC(=O)OC[C@H](O)[C@@]1(O)CC[C@H]2[C@@H]3CCC4=CC(=O)CC[C@]4(C)[C@H]3[C@@H](O)C[C@@]21C`, the growth in [1] is 99.9% (inactive); in test [2] it was 89.8% (inactive); in test [3] it was 98.5% (inactive); in [4] it was 96.6% (inactive); in [5] it was 105% (inactive); in test [6], 90.8% (inactive). Also, the growth in [7] is 111% (inactive); in test [8], 108% (inactive); in test [9] it was 114% (inactive); in test [10] it was 102% (inactive); in test [11], 113% (inactive); in test [12], 119% (inactive). In addition, the growth in [13] was 102% (inactive); in test [14], 112% (inactive); in test [15] it was 98.4% (inactive); in test [16] it was 103% (inactive).

For the molecule `COc1cccc(C2CC(=O)Nc3cc4c(cc32)CCC4)c1OC` (centres undefined), the growth is 3.06% (active) in [1]; 50.6% (inactive) in [2]; 84.9% (inactive) in test [3]; 99.5% (inactive) in [4]; 76.2% (inactive) in test [5]; 44.5% (inactive) in test [6]. Further, the growth is 57% (inactive) in test [7]; 46.1% (inactive) in [8]; 67.7% (inactive) in test [9]; 42.1% (inactive) in test [10]; 57.1% (inactive) in test [11]; 62.3% (inactive) in test [18]. Moreover, the growth in test [12] was -56.5% (active); in test [13], 29.3% (inactive); in test [14], 29.3% (inactive); in test [15], 57.7% (inactive); in [17] it was 28.5% (inactive).

`Cn1c(=O)c(S(=O)(=O)c2ccccc2)cc2ccc3c(cnn3-c3ccc(Cl)cc3)c21`: the growth in [1] is 79% (inactive); in test [2], 75.9% (inactive); in [3] it was 60.9% (inactive); in [4], 94.3% (inactive); in test [5], 39.1% (inactive); in test [6] it was 69.7% (inactive). In addition, the growth in test [7] is 96% (inactive); in test [8], 94.5% (inactive); in test [9], 69.3% (inactive); in [10], 81.5% (inactive); in test [11] it was 50.5% (inactive); in [18] it was 66.1% (inactive). The growth is 80.8% (inactive) in test [12]; 90.5% (inactive) in test [13]; 99.8% (inactive) in test [14]; 93.4% (inactive) in [16]; 89.3% (inactive) in [17].

As for `COc1cc(/C=C/C(=O)C(=Cc2ccc(F)c(F)c2)C(=O)/C=C/c2ccc(O)c(OC)c2)ccc1O`, the growth is 18.2% (inactive) in [1]; 19.9% (inactive) in test [2]; 11.1% (inactive) in test [3]; 115% (inactive) in test [4]; 39.3% (inactive) in test [5]; 94.4% (inactive) in test [6]. Further, the growth is 5.44% (active) in [7]; -11.9% (active) in test [8]; 38.4% (inactive) in test [9]; 57.6% (inactive) in [10]; 44.1% (inactive) in test [11]; 0.136% (active) in test [12]. The growth in [13] was -44.7% (active); in [14], 35.8% (inactive); in [15], -76.5% (active); in test [16], -71.9% (active); in [17] it was 1.53% (active).

Regarding `O=c1nc(NO)[nH]c(=O)n1Cc1ccc(F)cc1`, the growth was 103% (inactive) in [1]; 105% (inactive) in [2]; 109% (inactive) in test [3]; 104% (inactive) in test [4]; 91.5% (inactive) in test [5]; 105% (inactive) in test [6]. In addition, the growth was 97.3% (inactive) in test [7]; 112% (inactive) in [8]; 112% (inactive) in test [9]; 107% (inactive) in test [10]; 102% (inactive) in test [18]; 103% (inactive) in [12]. The growth was 101% (inactive) in test [13]; 94.3% (inactive) in [14]; 102% (inactive) in [15]; 114% (inactive) in [16]; 109% (inactive) in [17].
